# Source: PubChem (National Center for Advancing Translational Sciences (NCATS))
# Hits are enriched below; roughly 1.2% of the tested compounds scored in any of these assays.
# MmCpn inh – blocks the Methanococcus maripaludis chaperonin Mm-Cpn; 330,000 tested, 0.031% active; purified Mm-Cpn ATPase, ADP Transcreener TR-FRET; Potency, µM (highest dose often 76.9 µM), actives largely listed as inhibitors; further: nearly all actives have a fitted effect of over 80% in size
#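 ATP (10 uM final) was added to archaeal chaperonin (25 nM final) after 10 min exposure to test compound at 37°C; after 30 min further incubation, ADP was detected by competitive TR-FRET.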
# gsp ag – gsp mutant agonism; gsp mutant cells, cAMP HTRF, 30 min; Potency, µM (highest dose often 76.9 µM), usual class: activators; 340,000 tested, 0.13% active; AID 624287; active means well fitted activation curve with a large enough effect; inconclusive means small, poorly fitted or top-dose-only effect, or another doubt; inactive means no such curve, though single readings can be large or run the other way; cell line not stated here;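 further: phosphodiesterase inhibitor Ro 20-1724 added with compounds to block cAMP breakdown; nearly all actives have a fitted effect of over 60% in size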
#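 Cells in DMEM/10% FBS with G418 were pretreated with compounds in DMSO plus […] (300 uM stock) for 30 min at 37C. cAMP was measured by HTRF (cAMP-d2 plus anti-cAMP antibody-K) after 30 min at room temperature.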
# gsp antagonist – gsp mutant antagonism; Potency, µM (top dose mostly 76.9 µM), most hits filed as inhibitors; 340,000 tested, 0.4% active; gsp-mutant cells, cAMP HTRF, 30 min; calls by dose curve; cell line not stated here;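 further: intracellular cAMP measured with PDE inhibitor Ro 20-1724 present during compound exposure; nearly all actives have a fitted effect of over 65% in size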
#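 Cells, 2000/well, grown 16–24 h in DMEM 10% FBS with 0.5 mg/ml G418, then compounds plus […] (300 uM addition stock), 30 min at 37C. cAMP read by HTRF (cAMP-d2 and anti-cAMP antibody-K in lysis buffer) after 30 min RT.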
# RXFP1 antagonist – blocks the human relaxin receptor RXFP1 | Q9HBX9 | HEK293-RXFP1, relaxin-stimulated cAMP HTRF, 30 min; active compounds read low | activity change, negative = inhibition, % at 57.5 µM | 350,000 tested, 0.59% active | AID 1259400;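 active means activity change of -60% or lower, but not beyond a set lower limit; inconclusive means change between -60% and -40%, or beyond the set limit; inactive means change above -40%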
# Target sequence (Q9HBX9 whole entry, looked up): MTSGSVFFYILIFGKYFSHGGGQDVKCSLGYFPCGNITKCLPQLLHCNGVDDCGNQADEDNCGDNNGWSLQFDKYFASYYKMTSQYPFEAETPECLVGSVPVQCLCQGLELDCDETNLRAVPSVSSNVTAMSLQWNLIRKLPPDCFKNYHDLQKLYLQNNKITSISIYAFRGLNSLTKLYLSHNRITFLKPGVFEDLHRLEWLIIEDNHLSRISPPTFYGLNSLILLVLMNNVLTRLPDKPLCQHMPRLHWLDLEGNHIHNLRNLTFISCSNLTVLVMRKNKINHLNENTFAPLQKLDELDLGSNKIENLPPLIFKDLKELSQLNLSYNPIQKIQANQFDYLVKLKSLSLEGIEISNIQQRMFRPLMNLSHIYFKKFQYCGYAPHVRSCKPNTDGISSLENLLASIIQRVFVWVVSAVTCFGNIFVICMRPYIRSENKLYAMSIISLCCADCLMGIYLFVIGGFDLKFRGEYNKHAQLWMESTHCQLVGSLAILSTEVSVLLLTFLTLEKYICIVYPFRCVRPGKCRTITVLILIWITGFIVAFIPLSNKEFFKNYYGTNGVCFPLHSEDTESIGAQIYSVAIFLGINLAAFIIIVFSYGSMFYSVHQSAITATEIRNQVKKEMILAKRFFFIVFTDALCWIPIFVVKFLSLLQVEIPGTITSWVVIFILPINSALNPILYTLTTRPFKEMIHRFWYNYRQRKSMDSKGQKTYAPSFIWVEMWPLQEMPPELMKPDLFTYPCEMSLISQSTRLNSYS
# CCT chaperon mod – changes cytosolic chaperonin activity | AID 651819 | activity change, % (no concentration beside the values), hits read low | 360,000 tested, 0.3% active | purified chaperonin ATPase assay, HTRF ADP detection, 30 min; in the data active means activity change below about -30%
#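 Enzyme 40 or 20 nM (batch-dependent) in Tris pH 7.4/KCl/MgCl2/DTT; cpd 76 uM single point; ATP 10 uM; 30 min 37 °C; Transcreener ADP HTRF detection, 30 min RT; ratio 665/615.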
# RXFP1 agonist – activates the human relaxin receptor RXFP1 | Q9HBX9 | HEK293T-RXFP1 cAMP TR-FRET, 30 min; response scale: percent of porcine relaxin response, buffer zero | Potency, µM (top dose mostly 57.5 µM), hits mostly activators | 370,000 tested, 0.3% active; further: nearly all actives have a fitted effect of over 60% in size
#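 HEK293 cells stably expressing RXFP1, treated 30 min at 37C with compounds plus PDE4 inhibitor Ro 20174; cAMP measured by HTRF TR-FRET. Normalized to buffer and 29 nM porcine relaxin; EC50 by Hill fit.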
# Numbers stand for hits; i = inactive; ? = inconclusive; nt = not tested or not shown; [ ] = remark or other dose. Unless noted, the call rests on the fitted dose curve; in most records, active means well fitted curve in the direction sought with a large enough effect; inconclusive means small, poorly fitted or top-dose-only effect, or another doubt; inactive means no such curve, though single readings can be large; an effect the other way counts as inactive or inconclusive.
SMILES,MmCpn inh,gsp ag,gsp antagonist,RXFP1 antagonist,CCT chaperon mod,RXFP1 agonist
CCN1CCN(C(c2ccc(SC)cc2)c2c(O)cc(C)n(Cc3ccco3)c2=O)CC1 (stereo not given),nt,nt,nt,i,nt,i
Cc1cccc2nc(CNC(=O)CC3C(=O)NCCN3Cc3cccc(F)c3)cn12 (stereo not given),i,i,i,i,-43.0,i
Cc1c(C(=O)Nc2ccc(S(=O)(=O)Nc3ncccn3)cc2)oc2ccc(Cl)cc12,i,i,i,i,-34,i
COC(=O)C1=C(C)NC(C)=C(C(=O)OCCN(C)Cc2ccccc2)C1c1cccc([N+](=O)[O-])c1 (stereo not given),i,nt,i,-76,i,i
COc1ccccc1NC(=O)N1CCN(c2ccnc3cc(Cl)ccc23)CC1,i,i[15.4 µM],35µM,i,i,i
CCOc1ccc(/C=C(\C#N)C(=O)Nc2cccnc2)cc1,i,i,i,i,-63,i
CSc1nc(N(C)CCO)c2sc3nc(-c4ccco4)c4c(c3c2n1)CCC4,i,?,i,i,i,i
CCc1ccc2oc(-c3ccc(C)c(NC(=O)c4cc([N+](=O)[O-])ccc4N4CCOCC4)c3)nc2c1,nt,nt,nt,nt,nt,i
COc1cccc(N2CCN(C(=O)c3cccc(NC(=O)c4nsc5ccccc45)c3)CC2)c1,nt,nt,nt,i,nt,i
CCCC(=O)O[C@]1(C(=O)CC)CC[C@H]2[C@@H]3CCC4=CC(=O)CC[C@]4(C)[C@H]3[C@@H](O)C[C@@]21C,nt,nt,nt,i,nt,nt
CN(C)c1ccc(C(CNC(=O)COc2ccc(Cl)cc2)N2CCCC2)cc1 (stereo not given),i,i,i,-64,i,i
COc1ccc(NC(=O)c2nc[nH]c2C(=O)N[C@@H](C)C(=O)OC(C)(C)C)cc1,i,13µM,i,nt,i,i
CCN(CC)c1ccc2nc3c4ccccc4c(=O)cc-3oc2c1,i,i,i,i,-48,i
COc1ccc(-c2nc3cc(C(C)C)ccc3o2)cc1NC(=O)c1ccccc1[N+](=O)[O-],nt,nt,nt,i,nt,i
CSc1ccc(S(=O)(=O)Nc2ccc3c4c(cccc24)CC3)cc1,i,i,28µM,i,i,i
CC(=O)N1c2ccc(S(=O)(=O)N3CCC(C(=O)Nc4ccc(F)cc4)CC3)cc2CC1C (stereo not given),i,i,10µM,i,i,i
Cc1ccc(-n2nnnc2-c2ccccc2)cc1,i,i[15.4 µM],i,i,i,i
CCOC(=O)CCCCC(=O)c1[nH]c(=O)[nH]c1CSc1nc(C)cc(C)n1,i,?,i,i,i,i
CC1(C)CC(=O)C2=C(C1)c1c(ccc3ccccc13)NC2c1cc([N+](=O)[O-])cc([N+](=O)[O-])c1O (stereo not given),i,i[15.4 µM],32µM,-72,i,i
CCn1c2c(c(=O)n3ncc(C(=O)Nc4ccc(OC(F)(F)F)cc4)c13)CN(Cc1ccc(OC)cc1)CC2,nt,nt,nt,i,nt,i
CCN(CC)S(=O)(=O)c1ccc(NC(=O)CN(c2ccccc2)S(=O)(=O)N(C)C)cc1,nt,nt,nt,nt,nt,i
O=C(O)C(=O)Nc1cccc(-c2nn[nH]n2)c1,nt,nt,nt,i,nt,nt
COc1ccc(NC(=O)c2cccn2-c2nnc(N3CCCCC3)s2)c(OC)c1,nt,nt,nt,i,nt,i
O=c1c(-c2ccc(Cl)cc2)coc2c(CN3CCOCC3)c(O)ccc12,i,i,i,i,i,i
CCOC(=O)c1cnc2ccc(OCC)cc2c1NCc1cccnc1,i,i[15.4 µM],?,i,i,i
SMILES,MmCpn inh,gsp ag,gsp antagonist,RXFP1 antagonist,CCT chaperon mod,RXFP1 agonist
COC(=O)c1ccc(-c2ccc(C(c3c(C)[nH][nH]c3=O)c3c(C)[nH][nH]c3=O)o2)cc1,i,i,i,-87,i,i
CC(C)C[C@H](NC(=O)N1CCn2c1nc1ccccc12)C(=O)NC1CCCCC1,i,i,i,-67,i,i
COc1ccc(NS(=O)(=O)c2ccc(-c3cnc(C4CC4)o3)cc2)cc1Cl,nt,nt,nt,nt,nt,i
CC(C(=O)N1CCN(c2ccc(Cl)cc2)CC1)c1ncc(C(F)(F)F)cc1Cl (stereo not given),i,i,35µM,i,i,i
CNC(=O)c1cc(Nc2nnc(-c3ccc(O)cc3)c3ccccc23)ccc1OC,i,i,i,i,i,i
CCCNC(=O)CCCCn1c(=S)[nH]c2c([nH]c3ccc(OC)cc32)c1=O,i,i,i,i,i,i
C=C(C)Cn1c(CCn2c3ccccc3c3ccccc32)n[nH]c1=S,i,i,i,-65,i,i
O=C1c2[nH]nc(-c3ccccc3O)c2C(c2ccc(Cl)cc2)N1Cc1ccco1 (stereo not given),nt,nt,nt,-110.8,nt,i
COc1cc2nc(NCCc3ccc(Cl)cc3)n3nc(-c4ccccc4)nc3c2cc1OC,nt,nt,nt,nt,nt,i
Cc1cccc[n+]1C1C(c2ccccc2)C(C#N)=C(C(=C=[N-])C#N)NC1(O)C1CC1 (stereo not given),i,?,i,i,i,i
CC(CCc1ccc2c(c1)OCO2)NN (stereo not given),nt,nt,nt,i,nt,nt
Cc1ccc(-c2nnc(N3CCN(C(=O)COc4cccc(C)c4)CC3)c3ccccc23)cc1,i,i[15.4 µM],?,i,i,i
CN(C)/C=C/c1oc2ccc(O)cc2c1[N+](=O)[O-],i,i[15.4 µM],28.2µM,i,i,i
O=C(CCc1nc2cccnc2n1-c1ccccc1)Nc1ccc(Cl)c(Cl)c1,nt,nt,nt,i,nt,i
Cc1cccc(N2C(=O)CS(=O)(=O)C23C(=O)N(C)c2ccccc23)c1 (stereo not given),nt,nt,nt,nt,nt,i
Nc1ncnc2c1ncn2[C@@H]1O[C@H](COP(=O)(O)O)[C@@H](O)[C@H]1O,i,nt,i,i,i,?
CC1(C)O[C@@H]2C[C@H]3[C@@H]4CCC5=CC(=O)CC[C@]5(C)[C@@]4(F)[C@@H](O)C[C@]3(C)[C@]2(C(=O)CCl)O1,i,nt,i,-73,i,i
CC(C)(c1ccccc1)c1ccc(OCC2CO2)cc1 (stereo not given),i,i[15.4 µM],nt,i,-30,i
CN(C(=O)c1ccc2c(c1)N(Cc1ccccc1F)C(=O)c1ccccc1S2)C1CCCCC1,nt,nt,nt,?,nt,i
CC(=O)c1ccc(N2CCN(C(=O)CCCn3c(=O)[nH]c4ccc(Br)cc4c3=O)CC2)cc1,i,i,35µM,i,i,i
O=C(NCCCCCCNC(=O)c1ccccc1O)c1ccccc1O,i,i[15.4 µM],44.7µM,i,i,i
CC1=C(C(=O)Nc2ccccc2)C(c2ccccc2Cl)n2ncc(C(=O)Nc3cccc(C)c3)c2N1 (stereo not given),nt,nt,nt,i,nt,i
CC(C)(C)c1ccc(C2/C(=C(\O)c3ccc4c(c3)OCCO4)C(=O)C(=O)N2CCCN2CCOCC2)cc1 (stereo not given),i,?,i,i,i,i
NC(=S)NN=Cc1nccc2ccccc12,nt,i,i,-76,i,nt
COc1cccc(NC(=O)CN(C)C(=O)c2cc(-c3ccc(F)cc3)nc3ccccc23)c1,i,i,40µM,?,i,i
COc1ccc(NC(=O)C2=C(C)Nc3ncnn3C2c2ccc(O)cc2)cc1 (stereo not given),nt,nt,nt,nt,nt,i
COC(=O)c1ccc2c(=O)n(CCCCCC(=O)N3CCN(c4ccccc4)CC3)c(=O)[nH]c2c1,i,i,8.9µM,i,i,i
CCOc1ccc(NC(=S)Nc2ccc(OCC)cc2)cc1,i,i[15.4 µM],35.5µM,i,i,i
CCOC(=O)CCCCC(=O)c1[nH]c(=O)[nH]c1CSc1nnc2c3cc(Br)ccc3n(C)c2n1,i,nt,nt,nt,nt,14.1µM
